# Target: MTOR
# Assay: pooled miR-30 sensor sort-seq; sequence = guide strand
# Conditions: shRNA
# Note: reference of the scale not given here.
row,Sequence,sensor-assay potency score (higher = more potent)
1,TAAATCTCGACCATAGGCCTGA,0.425
2,ATAGCATTGGTCAACATTCTTG,-0.775
3,TTCTTCTCCCTGTAGTCCCGGA,-0.437
4,TTCTCTGGAAACTTCTCTCGGG,-0.303
5,TTTAGTTGAGTATTTGTTCTGC,0.462
6,TTATTCTGATACAACATGGTGT,0.00722
7,TTACTATGTTTCACTGTCCTGG,-0.25
8,TATAATTGGTTCTTCGGTCAAA,-0.45
9,TTGACCACTGAAAACATCCCAG,0.0557
10,TTTGGTATTTGTGTCCATCAGC,-0.533
11,TTTCATGGGATGTCGCTTGTTT,0.0185
12,TTGAGTATTTGTTCTGCTCATA,-0.623
13,TAGCATTGGTCAACATTCTTGT,0.089
14,TTTGTGTCCATCAGCCTCCAGT,-0.591
15,TAGGAATCCGTCCTCGTTCGGG,-0.165
16,TTAGAAGGAAAACAAACTCATG,-1.25
17,TATCCCTTGACAATTCTGCAGA,-0.562
18,TCTCTGGAAACTTCTCTCGGGT,-0.556
19,TTGTTGGCTGCATTGTGCCGGG,-0.403
20,TTTGATGAGCAGCTCAACTTGC,0.357
21,TATATTCTTCAACAGCAGCTAG,-0.667
22,TTTTGGGGAAACATATTGCAGC,-1.1
23,TTGGGTCTCATCATTAACCAGG,-0.739
24,TTAGAAGCCACTGTCAGTGGGT,0.584

# Source: the OligoGym collection
